# Measured values taken from PubChem BioAssay (Tox21).
# Inconclusive results are not listed. Where a call stands in place of a potency, no number is given. Activity calls are given as the source filed them. Unless noted, calls follow the shape of the dose curve; as a rule, active = well fitted curve in the direction sought with a large enough effect in the repeat runs; inconclusive = weak or mixed curves; inactive = flat fitted curve, though single readings scatter.
# Experiments:
# [1] = qHTS assay to test for compound auto fluorescence at 535 nm (green) in HEK293 cells (AID 720680)
# [2] = qHTS assay to test for compound auto fluorescence at 460 nm (blue) in HEK293 cell free culture (AID 720681)
# Procedure, shortened: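 Blue fluorescence (Ex 405/Em 460 nm, triamterene-equivalent) was read immediately after pin transfer of compound or DMSO into medium (DMEM, 10% FBS) without cells.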
# [3] = qHTS assay to test for compound auto fluorescence at 535 nm (green) in HEK293 cell free culture (AID 720682)
# Procedure, shortened: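 Steps: dispense DMEM/10% FBS into empty wells; pin in compound or DMSO; measure fluorescence at 485/535 nm. Values are fluorescein equivalents.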
# [4] = qHTS assay to test for compound auto fluorescence at 590 nm (red) in HEK293 cell free culture (AID 720683)
# Procedure, shortened: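 Red-channel autofluorescence of compounds in culture medium (DMEM, 10% FBS), no cells, measured at 540/590 nm. Rose Bengal sodium is the reference fluorophore for equivalence.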
# [5] = qHTS assay to test for compound auto fluorescence at 590 nm (red) in HepG2 cell free culture (AID 720684)
# Procedure, shortened: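 Steps: dispense MEM/10% FBS medium, no cells; pin compound or DMSO vehicle; read red channel, Ex/Em 540/590 nm. Output given as Rose Bengal sodium equivalents.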
# [6] = qHTS assay to test for compound auto fluorescence at 460 nm (blue) in HepG2 cell free culture (AID 720685)
# Procedure, shortened: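 Compound (23 nL) or DMSO pinned into cell-free MEM with 10% FBS; blue fluorescence read at 405/460 nm excitation/emission, expressed as auto-fluorescence equivalency to triamterene.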
# [7] = qHTS assay to test for compound auto fluorescence at 535 nm (green) in HepG2 cell free culture (AID 720686)
# [8] = qHTS assay to test for compound auto fluorescence at 460 nm (blue) in HepG2 cells (AID 720687)
# Procedure, shortened: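 Blue-channel autofluorescence (Ex/Em 405/460 nm, triamterene-equivalent) was measured after 1 hr compound exposure at 37 C, 5% CO2. Cells were HepG2, plated overnight at 37 C in MEM plus 10% FBS.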
# [9] = molecular target: Glucocorticoid receptor (Homo sapiens) (UniProt P04150); assay: qHTS assay to identify small molecule agonists of the glucocorticoid receptor (GR) signaling pathway (AID 720691; active = well fitted activation curve with a large enough effect in the signal ratio in the repeat runs, not every such curve was filed as active; the % refers to the signal ratio)
# Procedure, shortened: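 Fluorescence intensity from LiveBLAzer B/G FRET substrate (2 h, room temperature) reports beta-lactamase expression driven by the glucocorticoid response element in GR-bla HeLa cells after 18 h compound exposure at 37 C.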
# [10] = molecular target: Glucocorticoid receptor (Homo sapiens) (UniProt P04150); assay: qHTS assay to identify small molecule antagonists of the glucocorticoid receptor (GR) signaling pathway (AID 720692; active = well fitted inhibition curve with a large enough effect in the signal ratio in the repeat runs, not every such curve was filed as active; the % refers to the signal ratio; also: potency is read from the fitted curve at half-maximal effect)
# Procedure, shortened: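 HeLa GR-bla cells; cmpd + dex 5 nM final, 18 h 37 C; LiveBLAzer B/G FRET substrate 2 h RT; fluorescence intensity read. Antagonist mode, qHTS.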
# Chain of Glucocorticoid receptor (Homo sapiens) (P04150 whole entry, looked up): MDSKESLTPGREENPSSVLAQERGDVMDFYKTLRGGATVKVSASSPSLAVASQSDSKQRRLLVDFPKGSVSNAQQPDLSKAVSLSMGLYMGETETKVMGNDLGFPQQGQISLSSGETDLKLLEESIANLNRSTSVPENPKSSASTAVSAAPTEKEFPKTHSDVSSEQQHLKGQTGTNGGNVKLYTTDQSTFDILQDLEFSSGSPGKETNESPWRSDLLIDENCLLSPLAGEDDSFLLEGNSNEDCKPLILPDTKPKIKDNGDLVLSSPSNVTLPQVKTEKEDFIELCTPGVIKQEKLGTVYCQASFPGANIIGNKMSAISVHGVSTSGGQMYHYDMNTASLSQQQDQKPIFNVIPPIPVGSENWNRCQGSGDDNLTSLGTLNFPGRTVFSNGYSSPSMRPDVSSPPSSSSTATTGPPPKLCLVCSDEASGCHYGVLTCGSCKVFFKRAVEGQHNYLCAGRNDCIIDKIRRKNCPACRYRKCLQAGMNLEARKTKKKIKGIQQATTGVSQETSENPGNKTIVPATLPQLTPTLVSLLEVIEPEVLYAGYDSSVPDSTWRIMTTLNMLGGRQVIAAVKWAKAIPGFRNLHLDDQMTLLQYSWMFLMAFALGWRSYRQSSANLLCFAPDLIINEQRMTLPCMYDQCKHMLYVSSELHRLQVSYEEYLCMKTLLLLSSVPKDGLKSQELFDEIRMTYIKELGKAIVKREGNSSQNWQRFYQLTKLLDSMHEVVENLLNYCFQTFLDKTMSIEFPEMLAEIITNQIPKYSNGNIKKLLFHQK
Structure (SMILES),outcome [1],outcome [2],outcome [3],outcome [4],outcome [5],outcome [6],outcome [7],outcome [8],Potency [9],Potency [10]
O=c1cc[nH]c(=O)[nH]1,inactive,inactive,inactive,inactive,inactive,inactive,inactive,inactive,inactive,inactive
COc1ccc(O)cc1,inactive,inactive,inactive,inactive,inactive,inactive,inactive,inactive,inactive,inactive
c1ccc2[nH]c(-c3cscn3)nc2c1,inactive,inactive,inactive,inactive,inactive,inactive,inactive,inactive,inactive,inactive
C=C(C)OC(C)=O,inactive,inactive,inactive,inactive,inactive,inactive,inactive,inactive,inactive,inactive
Cc1cnc(NC(=O)C2=C(O)c3ccccc3S(=O)(=O)N2C)s1,inactive,inactive,inactive,inactive,inactive,inactive,inactive,inactive,inactive,inactive
NC(=O)c1ccc([N+](=O)[O-])cc1Cl,inactive,inactive,inactive,inactive,inactive,inactive,inactive,inactive,inactive,inactive
O=C(OCc1ccccc1)c1ccccc1,inactive,inactive,inactive,inactive,inactive,inactive,inactive,inactive,inactive,inactive
N[C@@H](Cc1c[nH]c2ccc(O)cc12)C(=O)O,inactive,inactive,inactive,inactive,inactive,inactive,inactive,inactive,inactive,inactive
COC(=O)c1ccc(C=O)cc1,inactive,inactive,inactive,inactive,inactive,inactive,inactive,inactive,inactive,inactive
CC(=O)CCC(C)C,inactive,inactive,inactive,inactive,inactive,inactive,inactive,inactive,inactive,inactive
Cc1c(N(C)CS(=O)(=O)O)c(=O)n(-c2ccccc2)n1C,inactive,inactive,inactive,inactive,inactive,inactive,inactive,,inactive,
C#C[C@]1(O)CC[C@H]2[C@@H]3CCc4cc(O)ccc4[C@H]3CC[C@@]21C,inactive,inactive,inactive,inactive,inactive,inactive,inactive,,,1.54 µM (active)
CC(=O)Oc1ccccc1C(=O)O,inactive,inactive,inactive,inactive,inactive,inactive,inactive,,inactive,inactive
CC(C)Cc1ccc(C(C)C(=O)O)cc1 (centres undefined),inactive,inactive,inactive,inactive,inactive,inactive,inactive,,inactive,inactive
NC(=O)NO,inactive,inactive,inactive,inactive,inactive,inactive,inactive,,inactive,inactive
O=C(O)CN(CC(=O)O)CC(=O)O,inactive,inactive,inactive,inactive,inactive,inactive,inactive,,inactive,inactive
CCCCC/C(C=O)=C\c1ccccc1,inactive,inactive,inactive,inactive,inactive,inactive,inactive,,inactive,inactive
C#C[C@]1(O)CC[C@H]2[C@@H]3CCC4=CC(=O)CC[C@@H]4[C@H]3CC[C@@]21CC,inactive,inactive,inactive,inactive,inactive,inactive,inactive,,inactive,
CCCCOCCOCCOC(C)=O,inactive,inactive,inactive,inactive,inactive,inactive,inactive,,inactive,inactive
NC(=O)N/N=C/c1ccc([N+](=O)[O-])o1,inactive,inactive,inactive,inactive,inactive,inactive,inactive,,inactive,inactive

Structure (SMILES),outcome [1],outcome [2],outcome [3],outcome [4],outcome [5],outcome [6],outcome [7],outcome [8],Potency [9],Potency [10]
CCc1cc(C(N)=S)ccn1,inactive,inactive,inactive,inactive,inactive,inactive,inactive,,inactive,inactive
Cc1cccc(Nc2cc(Cl)nc(SCC(=O)O)n2)c1C,inactive,inactive,inactive,inactive,inactive,inactive,inactive,,inactive,inactive
C=CCOC(=O)CC(C)C,inactive,inactive,inactive,inactive,inactive,inactive,inactive,,inactive,inactive
O=C(O)CCCCC1CCSS1 (centres undefined),inactive,inactive,inactive,inactive,inactive,inactive,inactive,inactive,inactive,inactive
Cn1cnc2c1c(=O)[nH]c(=O)n2C,inactive,inactive,inactive,inactive,inactive,inactive,inactive,,inactive,inactive
COC1=CC(=O)C[C@@H](C)[C@]12Oc1c(Cl)c(OC)cc(OC)c1C2=O,inactive,inactive,inactive,inactive,inactive,inactive,inactive,,inactive,inactive
CC(C)(C)NCC(O)c1ccc(O)c(CO)c1 (centres undefined),inactive,inactive,inactive,inactive,inactive,inactive,inactive,,inactive,inactive
Cc1ccc(O)c(-n2nc3ccccc3n2)c1,inactive,inactive,inactive,inactive,inactive,inactive,inactive,,inactive,inactive
Cc1c(N(C)C)c(=O)n(-c2ccccc2)n1C,inactive,inactive,inactive,inactive,inactive,inactive,inactive,,inactive,inactive
CC(O)COc1ccccc1 (centres undefined),inactive,inactive,inactive,inactive,inactive,inactive,inactive,,inactive,inactive
N[C@@H](Cc1c[nH]c2ccccc12)C(=O)O,inactive,inactive,inactive,inactive,inactive,inactive,inactive,,inactive,inactive
CN(C)Cc1cc(CN(C)C)c(O)c(CN(C)C)c1,inactive,inactive,inactive,inactive,inactive,inactive,inactive,inactive,inactive,inactive
CC1=C(/C=C/C(C)=C/C=C/C(C)=C/C(=O)O)C(C)(C)CCC1,inactive,inactive,inactive,inactive,inactive,inactive,inactive,inactive,,54.9 µM (active)
NC(N)=NC(N)=NCCc1ccccc1,inactive,inactive,inactive,inactive,inactive,inactive,inactive,,inactive,inactive
NCCNc1cccc2ccccc12,inactive,inactive,inactive,inactive,inactive,inactive,inactive,,inactive,inactive
NC(=O)OCC(COC(N)=O)c1ccccc1,inactive,inactive,inactive,inactive,inactive,inactive,inactive,,inactive,inactive
CCOC(=O)C(C)(C)Oc1ccc(Cl)cc1,inactive,inactive,inactive,inactive,inactive,inactive,inactive,,inactive,inactive
CCN1CCCC1=O,inactive,inactive,inactive,inactive,inactive,inactive,inactive,,inactive,inactive
CC(=O)c1ccc(S(=O)(=O)NC(=O)NC2CCCCC2)cc1,inactive,inactive,inactive,inactive,inactive,inactive,inactive,,inactive,inactive
CCCCCCCC(=O)OCC(O)CO (centres undefined),inactive,inactive,inactive,inactive,inactive,inactive,inactive,,inactive,inactive
